This is part of a sample that, as a whole, favours compounds with a hit. Of some 83,000 tested, about 20% had one in any assay.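 Each cell line was grown in a 96-well plate and treated with one concentration of compound for 48 hours. Values below 10 were considered active.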 Values without a mark were called inactive. Calls of active or inactive are those of the source.
Columns and labels:
Test in all cases: NCI-60 one-dose screen, 48 h (100 = growth as untreated, 0 = no growth, -100 = all killed)
Conditions in all cases: 10 µM unless noted
NCI-H23 lung = system: NCI-H23 lung
NCI-H226 lung = system: NCI-H226 lung
NCI-H322M lung = system: NCI-H322M lung
HOP-62 NSCLC = system: HOP-62 NSCLC
NCI-H460 lung = system: NCI-H460 lung
HOP-92 NSCLC = system: HOP-92 NSCLC
NCI-H522 lung = system: NCI-H522 lung
A549/ATCC NSCLC = system: A549/ATCC NSCLC
786-0 renal = system: 786-0 renal
DU-145 prostate = system: DU-145 prostate
K-562 leukemia = system: K-562 leukemia
MALME-3M melanoma = system: MALME-3M melanoma
MDA-MB-231 breast = system: MDA-MB-231 breast
RXF 393 renal = system: RXF 393 renal
SF-268 CNS = system: SF-268 CNS
SF-295 CNS = system: SF-295 CNS
SF-539 CNS = system: SF-539 CNS
UACC-257 melanoma = system: UACC-257 melanoma
M14 melanoma = system: M14 melanoma
COLO 205 colon = system: COLO 205 colon

Row | SMILES | growth (NCI-H23 lung) | growth (NCI-H226 lung) [%] | growth (NCI-H322M lung) | growth (HOP-62 NSCLC) | growth (NCI-H460 lung) | growth (HOP-92 NSCLC) | growth (NCI-H522 lung) | growth (A549/ATCC NSCLC) | growth (786-0 renal) | growth (DU-145 prostate) | growth (K-562 leukemia) | growth (MALME-3M melanoma) | growth (MDA-MB-231 breast) | growth (RXF 393 renal) | growth (SF-268 CNS) | growth (SF-295 CNS) | growth (SF-539 CNS) | growth (UACC-257 melanoma) | growth (M14 melanoma) | growth (COLO 205 colon)
1 | COc1ccccc1Nc1nc2c(s1)C1=CC[C@H]3[C@@H]4CC[C@H]([C@H](C)CCCC(C)C)[C@@]4(C)CC[C@@H]3[C@@]1(C)CC2 | 93.3% | 103 | 101% | 95.9% | 108% | 90.8% | 106% | 103% | 114% | 103% | 102% | 101% | 103% | 117% | 102% | 108% | 104% | 110% | 101% | 
2 | O=C(COc1ccc(-c2nc3ccccc3[nH]2)cc1)N=Nc1c(O)[nH]c2ccc(Cl)cc12 | 87.3% | 97 | 101% | 99.9% | 30.7% | 93% | 93.6% | 99% | 46% | 91.9% | 2.09% (active) | 93.3% | 84.6% | 88.2% | 99.3% | 91.2% | 93.3% | 104% | 87% | 
3 | Oc1c(Cl)cc(Cl)c2ccc(Cn3cc(-c4cc(F)cc(F)c4)nn3)nc12 | 92.3% | 95.1 | 111% | 98.9% | 104% | 29% | -38.7% (active) | 102% | 95.6% | 58.5% | 7.96% (active) | 37.2% | 97.9% | 25.6% | 97.2% | 100% | 65.8% | 60.4% | 61.5% | 70.4%
4 | CN(C)CCNc1nc2c3cc(Cl)ccc3nn2c2ccccc12 | 45.5% | 61.1 | 40.2% | 43.9% | 15.8% | 36.8% | 67% | 31.5% | 38.1% | 54.3% | 46.5% | 42% | 46.8% | 4.75% (active) | 45.7% | 26.9% | 36.8% | 52.5% | 62.1% | 
5 | O=C(O)/C(=C\c1ccc(Cl)cc1)c1ccc(Cl)cc1 | 90.8% | 99.1 | 92.2% | 104% | 97.5% | 67.7% | 81.9% | 88.5% | 90.3% | 107% | 43.8% | 81.5% | 92.9% | 78.8% | 96.5% | 118% | 95.2% | 85.8% | 95.8% | 117%
6 | N#Cc1c(NC(=O)c2ccccc2)sc2c1CCC(=O)C2 | 5.05% (active) | 14.7 | 71.9% | 40.7% | 16.3% | -22.9% (active) | -12.7% (active) | 52.7% | 25.9% | 40.7% | 4.06% (active) | -12.9% (active) | -11.3% (active) | -1.37% (active) | 16% | 21.7% | -28.4% (active) | 2.08% (active) | 14% | 
7 | COc1cc(/C=C\c2cc(/C=C\c3ccc(O)c(OC)c3)n(C(=O)COc3ccc(Cl)cc3Cl)n2)ccc1O | 14.1% | 26.5 | 40.8% | 11.3% | 9.28% (active) | 12.5% | -28.7% (active) | 10.6% | 13.7% | 16.5% | 4.41% (active) | 12.1% | 10.1% | -9.98% (active) | 20.2% | 23.1% | 8.64% (active) | 41.9% | 4.34% (active) | 82.4%
8 | N#CC1=C(N)Oc2c(sc3c(Br)cccc23)C1c1ccc(F)cc1 (configuration not stated) | 31.1% | 36.6 | 41.3% | 26.3% | 9.57% (active) | 41% | -6.79% (active) | 24.1% | 12.2% | 24.1% | 9.02% (active) | 49.4% | 16.9% | -2.88% (active) | 25.5% | 5.32% (active) | -27.1% (active) | 74.1% | 9.58% (active) | 
9 | O=C1COCCN1c1ccc(Nc2nc(Cl)nc(OCc3cn(Cc4ccccc4)nn3)n2)cc1 | 87.2% | 95.1 | 98.2% | 87.5% | 107% | 82.5% | 76.5% | 95.7% | 101% | 90.5% | 33.2% | 96.1% | 95.4% | 90.7% | 80.9% | 102% | 98.2% | 84.4% | 76.1% | 
10 | N#C/C(=C\c1ccc2ccccc2c1)c1cc2ccccc2[nH]1 | 48.8% | 67.9 | 63.3% | 40.4% | 13.3% | 41.5% |  | 51.1% | 41.1% | 59.5% | 19.4% | 45% | 41.5% | 29.3% | 54.2% | 33% | 32.9% | 63.2% | 18% | 24.9%
11 | CCCCCCCCn1ccc2cc(NC(=O)CN3CCN(c4nc(C)cc(Cl)n4)CC3)ccc21 | 91.5% | 88.9 | 87.8% | 99.3% | 100% | 79.3% |  | 96.3% | 97.7% | 101% | 85.2% | 91.5% | 107% | 103% | 96.3% | 102% | 107% | 114% | 96.1% | 100%
12 | CN(CCn1sc(=O)n(Cc2ccccc2)c1=O)Cc1ccc2c(Cl)cc(Cl)c(O)c2n1 | 50.1% | 61.9 | 41% | 25.2% | 19.8% | 36% |  | 32.6% | 37.6% | 51.6% | 13.7% | 63.7% | 46.4% | 53.7% | 46.1% | 30.5% | 47.1% | 78.5% | 49.4% | 93.7%
13 | CCCCC[C@@H]1Cc2cc(O)c(C(=O)O)c3c2[C@H](C[C@]2(OC[C@@H](CC(=O)[C@@](C)(CC)C(=O)OC)[C@@H]2C)O3)O1 | 112% | 92.1 | 105% | 117% | 109% | 113% | 117% | 107% | 108% | 120% | 117% | 104% | 100% | 119% | 108% | 121% | 100% | 87.6% | 119% | 
14 | C=C(CNCCc1ccc(O)cc1)[C@@H]1CC[C@]2(CO)CC[C@]3(C)[C@H](CC[C@@H]4[C@@]5(C)CCC(NCCO)C(C)(C)[C@@H]5CC[C@]43C)[C@@H]12 (some centres not stated) | -33.5% (active) | 81.5 | -24.5% (active) | -68.7% (active) | -87.4% (active) | -62.6% (active) |  | -39% (active) | -92.1% (active) | -31% (active) | -49% (active) | -90.6% (active) | -77.6% (active) | -90.3% (active) | -62.4% (active) | -80.8% (active) | -97.3% (active) | -77.9% (active) | -89.3% (active) | -68.5% (active)
15 | Fc1ccc(-c2nn(-c3ccccc3)cc2-c2nc3ccccc3o2)cc1 | 65.8% | 84.4 | 107% | 48.7% | 37.5% | 91.2% |  | 55.3% | 88.3% | 90.1% | 37.5% | 63.6% | 59.1% | 105% | 58.5% | 45.4% | 91.7% | 102% | 48.2% | 140%
16 | COc1cc(/C=C/C(=O)c2cccc(Nc3nc(Nc4ccccc4)nc(Nc4ccccc4)n3)c2)cc(OC)c1OC | 40.7% | 68.6 | 87.2% | 74.6% | 59.9% | -48.2% (active) | 87.8% | 59.5% | 65.1% | 60.9% | 24.1% | 69% | 56% | -32.4% (active) | 73.4% | 72.9% | 78.7% | 106% | 78.5% | 

Source: PubChem BioAssay (NCI)
